These results are taken from PubChem BioAssay AID1851 (National Center for Advancing Translational Sciences (NCATS), 2009).

About 5,800 (36%) of roughly 16,000 compounds were called active. Inconclusive results (about 23%) are left out. The call rests on the fitted dose curve; in most records, active means well fitted curve in the direction sought with a large enough effect; inconclusive means small, poorly fitted or top-dose-only effect, or effect the other way; inactive means no such curve, though single readings can be large or run the other way. Some of the results follow.
On the % scale 0 is the no-effect control and ±100 the full control effect.

For the experiment, the target named is Cytochrome P450 2C19 (Homo sapiens) (UniProt P33261). The experiment in a line: Cytochrome panel assay with activity outcomes. The settings on record: recombinant CYP, pro-luciferin dealkylation, luminescence, p450-cyp2c19; series mostly up to 57.1 µM.
Sequence of Cytochrome P450 2C19 (Homo sapiens) (P33261 whole entry, looked up): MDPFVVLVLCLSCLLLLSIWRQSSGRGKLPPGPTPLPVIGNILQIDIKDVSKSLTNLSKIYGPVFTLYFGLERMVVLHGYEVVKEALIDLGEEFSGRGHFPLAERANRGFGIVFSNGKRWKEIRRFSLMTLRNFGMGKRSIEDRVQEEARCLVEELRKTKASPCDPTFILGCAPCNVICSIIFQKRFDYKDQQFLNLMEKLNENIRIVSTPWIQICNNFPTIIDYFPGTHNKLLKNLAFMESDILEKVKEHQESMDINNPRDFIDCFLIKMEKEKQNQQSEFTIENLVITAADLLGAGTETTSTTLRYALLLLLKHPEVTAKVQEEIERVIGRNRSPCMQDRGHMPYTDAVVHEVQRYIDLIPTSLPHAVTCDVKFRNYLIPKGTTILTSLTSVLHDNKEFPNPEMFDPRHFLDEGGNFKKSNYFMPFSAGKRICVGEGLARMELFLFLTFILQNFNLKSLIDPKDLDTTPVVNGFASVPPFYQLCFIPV
In the case of `CCN=C1NN=C(c2ccc(C)cc2)CS1`, the AC50 was 10 µM (active).
Take `Oc1c(C(O)(c2ccccc2)c2ccc3ccccc3c2O)ccc2ccccc12`: the concentration at half-maximal activity (AC50) is 0.794 µM (active).
Turning to `Cc1cccc(CNc2cc(-c3ccccc3Cl)ncn2)c1`, the AC50 was 10 µM (active).
With `CCC1CC(CSc2ncn[nH]2)OC1=O` (stereo not drawn), the AC50 result is “inactive”.
Take `CC(=O)N1CCC2(CCCN(C(=O)Nc3cccc(F)c3)C2)CC1`: the AC50 result is “inactive”.
Take `COc1ccc(NC(=O)CN2CCN(CC(=O)Nc3ccccc3Cl)CC2)cc1`: the AC50 is 1.41 µM (active).
Same read-out and setting: the entry for `Cn1c(=O)c(-c2cc(F)cc(F)c2)nc2cnc(N3CCOCC3)nc21` is “inactive”; for `CCO/C(C)=N/n1c2nc3ccccc3nc2c2c(=O)n(CC(C)C)c(C)nc21` it is “inactive”.
As for `COc1nc(Cl)nc(Cl)c1Cl` (tested in a mixture with another compound), the activity, negative = inhibition was -12.4% [at 11.4 µM] (inactive).
Regarding `N#CCCn1c(=O)c(CCc2ccccc2)nc2cnc(Oc3cccc(Cl)c3)nc21`, the AC50 was 6.31 µM (active).
`Nc1nc(N)c(-c2cccc(C(F)(F)F)c2)c(Cc2cccc(C(F)(F)F)c2)n1`: the AC50 is 2.51 µM (active).
On to `COc1ccc(CNc2cc(-c3ccccc3Cl)ncn2)c(OC)c1`, for which the concentration at half-maximal activity (AC50) is 2 µM (active).
`S=C(Nc1ccc2c(c1)Cc1ccccc1-2)Nc1ccc2c(c1)Cc1ccccc1-2`: the activity, negative = inhibition was -8.36% [at 11.4 µM] (inactive).
For `O=C(Nc1nnc(C2CC2)s1)c1cc(S(=O)(=O)N2CCN(c3ccccc3)CC2)ccc1Cl`, the AC50 is 7.08 µM (active).
For the molecule `COc1ccccc1-c1nc(N(C)Cc2ccco2)c2ccccc2n1`, the AC50 is 20 µM (active).
Regarding `Clc1ccc([C@H](Cn2ccnc2)OCc2csc3c(Cl)cccc23)c(Cl)c1`, the AC50 was 0.251 µM (active).
For `COC(=O)CSc1ccc(C#N)c(SCC(=O)OC)c1`, the AC50 is 11.2 µM (active).
Turning to `Cc1noc(C)c1-c1nccc(N(C)Cc2ccco2)n1`, the AC50 is 1 µM (active).
Turning to `O=C(O)c1cc([N+](=O)[O-])ccc1NCCCc1ccccc1`, the AC50 entry is “inactive”.
Take `COC(=O)N1CCC2(CC1)CN(C(=O)Nc1cccc(C#N)c1)C2`: the AC50 result is “inactive”.
`CNC(=S)Nc1ccc(Nc2ccccc2)cc1`: the AC50 was 5.62 µM (active).
As for `CN1CCN(c2ncc3nc(-c4cn(C)c5ccccc45)c(=O)n(C)c3n2)CC1`, the AC50 entry was “inactive”.
Still for that read-out and setting: the entry for `Cc1cnc(CNc2ncnc3ccc(-c4cccc(NS(C)(=O)=O)c4)cc23)cn1` is “inactive”; for `Cc1nc2cnc(Oc3ccccc3)nc2n(CCc2ccccc2)c1=O` it is “inactive”; for `CCN(c1ccccc1)c1cc(NC)[n+](C)c(C)n1` it is “inactive”.
Regarding `O=C1C2=CC[C@H]3C(=O)N(c4cccc(Oc5ccccc5)c4)C(=O)[C@@H]3[C@@H]2[C@H](O)[C@@H]2O[C@H]12`, the activity, negative = inhibition is 2.5% [at 11.4 µM] (inactive).
On to `COc1ccccc1C1CC(c2c(-c3ccccc3)c3cc(Cl)ccc3[nH]c2=O)=NN1S(C)(=O)=O` (stereo not drawn), for which the AC50 is 3.16 µM (active).
`Cc1noc(NS(=O)(=O)c2cccc3c(N(C)C)cccc23)c1C`: the AC50 entry is “inactive”.
With `CCOc1ccc(N2C(=O)/C(=C/c3cccs3)N(CC(=O)OC)C2=S)cc1`, the AC50 entry was “inactive”.
As to `CC(=O)OCC(=O)[C@@]1(O)CC[C@@H]2[C@H]3CCC4=CC(=O)C=C[C@]4(C)[C@]3(F)[C@@H](O)C[C@@]21C`, the activity, negative = inhibition is -2.19% [at 25.6 µM] (inactive).
`CCOC(=O)CCN1C(=O)[C@H]2[C@@H]3[C@H](O)[C@H](O)CC(=O)[C@H]3CC[C@H]2C1=O`: the activity, negative = inhibition is -31.9% [at 11.4 µM] (inactive).
Regarding `CO[C@H]1COC(=O)C/C=C\[C@@H](C)COC(=O)[C@H]2CCCN2C(=O)C/C=C\[C@H]1C`, the activity, negative = inhibition is -21.9% [at 11.4 µM] (inactive).
With `COc1ccc(CNc2ncnc3ccc(-c4ccoc4)cc23)c(OC)c1`, the AC50 was 7.94 µM (active).
Take `CN1Cc2c(N)cccc2[C@H](c2ccccc2)C1`: the AC50 result is “inactive”.
On to `CN(C)c1ccc(-c2cc(-n3ccnc3)ncn2)cc1`, for which the AC50 is 7.94 µM (active).
For the molecule `O=C(O)c1cc2cc(Cc3cccnc3)ccc2o1`, the AC50 result is “inactive”.
As to `c1ccc2nc(C3=NCCN3)ccc2c1`, the AC50 entry was “inactive”.
On to `CCOc1ccc(NC(=S)NC(=O)/C=C/c2ccc(OC)c(OC)c2)c([N+](=O)[O-])c1`, for which the AC50 result is “inactive”.
For `CNC(=S)NNC(=O)c1sccc1OCc1ccc(C)cc1`, the AC50 was 5.01 µM (active).
For `COc1cccc(C(=O)Nc2cc(C(F)(F)F)ccc2Cl)c1`, the AC50 is 7.08 µM (active).
The same measure, in the same setting: in the case of `CS(=O)(=O)Nc1cccc(-c2cncnc2Nc2ccccc2)c1` it was “inactive”.
The same measure, in the same setting: in the case of `NC(N)=NC(=O)c1nc(Cl)c(N2CCCCCC2)nc1N` it was 5.01 µM (active); in that of `COc1ccc(C2C(C(=O)N3CCOCC3)CCC(=O)N2c2ccc(OC)cc2)cc1` (stereo not drawn), “inactive”; in that of `Cc1ccccc1C(=O)N1CCN(c2ccc([N+](=O)[O-])c(NCc3ccco3)c2)CC1`, 3.16 µM (active).
Same read-out and setting: in the case of `COc1ccc(C(N)=O)cc1NC(=O)c1cccc(F)c1` it was “inactive”; in that of `Cc1ccccc1-c1ccc2ncnc(N(C)C)c2c1`, 7.94 µM (active).
In the case of `CCCCNC(=O)NC1C(NC(=O)NCCCC)N(C)C(=O)N1C` (stereo not drawn), the AC50 entry was “inactive”.
In the case of `COc1cc(C2SCCCCCCCCCCSC(c3ccc(O)c(OC)c3)SCCCCCCCCCCS2)ccc1O` (stereo not drawn), the activity, negative = inhibition is 20.3% [at 11.4 µM] (inactive).
With `OC[C@@H](O)CN1CCN(c2ccccc2)CC1`, the activity, negative = inhibition was 39.7% [at 25.6 µM] (inactive).
As to `COc1ccc(-n2c(=O)c(-c3cn(C)c4ccccc34)nc3cnc(N4CCNCC4)nc32)cc1`, the AC50 entry is “inactive”.
`COc1ccc(-c2cc(C(F)(F)F)n3nc(C(=O)N4CCCCC4)cc3n2)cc1`: the AC50 was 14.1 µM (active).
In the case of `C[N+]1(CCCC[N+]2(C)CCCCCCC2)CCCCCCC1`, the activity, negative = inhibition is 34.1% [at 11.4 µM] (inactive).
Take `COc1ccc(-c2nc3cnc(Nc4ccccc4)nc3n(Cc3cccs3)c2=O)cc1`: the AC50 result was “inactive”.
Consider `Cc1nc2c(C(=O)N3CCOCC3)cnn2c(C)c1Cc1ccc(Cl)cc1`, for which the AC50 was 2.24 µM (active).
As to `CC1(C)SC(=S)N(Cc2ccc3c(c2)OCO3)C1N(O)C(=O)NC1CCCCC1` (stereo not drawn), the concentration at half-maximal activity (AC50) is 3.55 µM (active).
For `CCOc1ccc(NC(=O)c2ccc(Br)o2)c([N+](=O)[O-])c1`, the AC50 result was “inactive”.
Turning to `Cc1noc(C)c1C(=O)N1CCC2(CC1)CN(c1ccccc1)C2`, the AC50 entry is “inactive”.
For the molecule `COc1cc2c(cc1OC)[C@H](c1ccccc1)CN(C)CC2`, the AC50 result is “inactive”.
Still for that read-out and setting: in the case of `CC(C)NC(=O)/C(=N\O)c1ccccc1` it was “inactive”.
For the molecule `CC1CC(C)CN(C/C=C/c2ccccc2[N+](=O)[O-])C1` (stereo not drawn), the AC50 is 7.08 µM (active).
Regarding `CC(=O)N1CCN(C(=O)CC2OC(=O)c3ccccc32)CC1` (stereo not drawn), the AC50 is 1.78 µM (active).
Consider `Cc1ccc2nc(SCc3nnc(-c4ccccc4[N+](=O)[O-])o3)c(C#N)cc2c1`, for which the AC50 was 0.794 µM (active).
For the molecule `CC1(C)Oc2ccc(NC(=O)c3ccco3)cc2O1`, the concentration at half-maximal activity (AC50) was 14.1 µM (active).
As for `Cc1ncc([N+](=O)[O-])n1CCO`, the AC50 entry is “inactive”.
For `CC(=O)N1CCC2(CC1)CCN(c1cccc(-c3ccccc3)c1)CC2`, the AC50 result is “inactive”.
As for `CCCCN(C)S(=O)(=O)c1ccc(C(=O)Nc2nnc(CSC)o2)cc1`, the AC50 entry was “inactive”.
The same measure, in the same setting: in the case of `CC(=O)Nc1cccc(C(=O)OC(C(=O)c2ccc(C)c(C)c2)c2ccccc2)c1` (stereo not drawn) it was 3.98 µM (active); in that of `O=C(c1cccc(F)c1)N1CCC2(CC1)CCN(c1cccc(-c3ccccc3)c1)CC2`, “inactive”.
For the molecule `COc1cccc(Sc2cc(N3CCOCC3)nc(-c3ccccc3)n2)c1`, the AC50 is 14.1 µM (active).
Consider `Cc1ccc(S(=O)(=O)N[C@H](C(=O)N2CCC(C(=O)NCC(=O)O)CC2)C(C)C)cc1`, for which the AC50 result is “inactive”.
For the molecule `O=C(O)C(Cl)(c1ccccc1)c1ccccc1`, the activity, negative = inhibition was -2.62% [at 11.4 µM] (inactive).
As for `CCC/C=C(\CCC)C(NC(=O)c1cccs1)c1ccc(C(F)(F)F)cc1` (stereo not drawn), the AC50 was 0.316 µM (active).
For the molecule `CCS(=O)(=O)c1ccc2oc(Nc3cc(C)cc(C)c3)nc2c1`, the AC50 is 11.2 µM (active).
Take `COCC(=O)N1CCC2(CC1)CN(C(=O)Nc1ccc(OC)cc1)C2`: the AC50 entry was “inactive”.
Same read-out and setting: in the case of `CC(=O)N1N=C(c2cccc([N+](=O)[O-])c2)OC1c1ccccc1Cl` (stereo not drawn) it was 2.82 µM (active); in that of `Cc1ccc(-c2nn(-c3ccccc3)cc2/C=N/NS(=O)(=O)c2ccccc2)cc1`, 8.91 µM (active).
Take `Cn1c(=O)n(C)c2cc(/C=N/n3cnnc3)ccc21`: the AC50 was 17.8 µM (active).
Take `COc1ccc(C(=O)Oc2cc(/C=N/NS(=O)(=O)c3ccc(C)cc3)ccc2OC)cc1`: the AC50 was 1.78 µM (active).
For `O=C1C[C@H]2C(=O)[C@@H]1[C@@H](C(=O)O)[C@H]2C(=O)O`, the activity, negative = inhibition is -11.8% [at 11.4 µM] (inactive).
Take `COC(=O)Cn1c(=O)c2c(nc(Br)n2Cc2ccccc2Cl)n(C)c1=O`: the half-maximal activity concentration (AC50) was 0.891 µM (active).
Turning to `CC(Oc1ccc(-c2ccccc2)c(F)c1)c1ccn(S(=O)(=O)c2ccc(Cl)cc2)n1` (stereo not drawn), the AC50 was 3.55 µM (active).
Same read-out and setting: the figure for `O=[N+]([O-])c1cc(C(F)(F)F)ccc1NCCCCNS(=O)(=O)c1ccc2ccccc2c1` is 1.78 µM (active).
For the molecule `Cc1nc2cnc(N3CCOCC3)nc2n(C)c1=O`, the AC50 result was “inactive”.
For `C=CC(=O)NC(NC(=O)C=C)c1ccc(Br)cc1`, the concentration at half-maximal activity (AC50) was 15.8 µM (active).
Still for that read-out and setting: in the case of `CC(C)(Oc1ccc(Cl)cc1)C(=O)Nc1ccncc1` it was 0.0562 µM (active).
Same read-out and setting: the figure for `O=C(O)[C@@H]1C[C@@H](C(=O)O)N1` is 25.1 µM (active).
With `CCn1c(SCc2ccc(C(=O)Nc3nccs3)cc2)nnc1-c1ccc(NC(C)=O)cc1`, the AC50 is 5.01 µM (active).
For the molecule `Nc1nnc(C(c2ccccc2)c2ccccc2)s1`, the AC50 is 22.4 µM (active).
For `O=C(CCNS(=O)(=O)c1cccs1)N1CCCCCC1`, the concentration at half-maximal activity (AC50) is 3.16 µM (active).
Turning to `C/C(=C\C(=O)c1ccc(Br)cc1)NCc1ccc2c(c1)OCO2`, the AC50 was 8.91 µM (active).
On to `O=C(O)Cc1c(O)ccc2ccccc12`, for which the activity, negative = inhibition is 33.5% [at 11.4 µM] (inactive).
Turning to `CSc1ccc(CNc2ccccc2)cc1`, the concentration at half-maximal activity (AC50) was 0.631 µM (active).
`OCC1CCCN(Cc2ccc(-c3ccccc3)cc2)C1` (stereo not drawn): the AC50 entry is “inactive”.

Broadly, the AC50 is the concentration giving half of the maximal activity seen.
